# In the library only some 8% were active in any assay of this set; here they are far more common.
# Marburg entry: Marburg virus entry inhibition | AID 720532 | Potency, µM (top dose mostly 49.2 µM), inactives show at the highest dose activity change, negative = inhibition, hits mostly inhibitors | Marburg virus pseudotype entry/binding inhibition, cell-based | 18,000 compounds, 6.5% hits
# Lassa entry: blocks Lassa virus binding or cell entry; Potency, µM (series often up to 49.2 µM), without a hit: at the top dose activity change, negative = inhibition, hits mostly inhibitors; 18,000 compounds, 4.1% hits; Lassa virus pseudotyped entry inhibition, cell-based qHTS
# * hit, by the source's call; ? = inconclusive; nt = no result given; ! = not confirmed by another sample; [ ] = dose if it differs, or a comment. The call rests on the fitted dose curve; tested in HEK293 cells. On the % scale 0 is the no-effect control and ±100 the full control effect; potency means the concentration at half of the fitted maximal effect.
SMILES,Marburg entry,Lassa entry
CN(C)CCOC1=Cc2ccccc2Sc2ccc(Cl)cc21,13µM*,?
COC(=O)C1=C(C)N(Cc2ccccc2)C(=NCc2ccccc2)NC1c1ccccc1 (stereo not given),?,29%[8.59 µM]
C=C1C(=O)OC2C=C(C)CCC=C(C)CCC12 (stereo not given),-19%,-15%
COC(=O)CC1C2(C)CC34OC5(C)O[C@@]6(C7/C(=C(/OC)C(C)C)C(=O)OC(c8ccoc8)[C@@]7(C)C(OC(=O)C(C)C)C(OC)[C@]6(O5)[C@@]13C)C(OC)[C@]4(OC)C2OC(C)=O (stereo not given in full),7.1µM*,?
C[C@H]1O[C@@H](O[C@H]2[C@@H](O)C[C@H](O[C@H]3[C@@H](O)C[C@H](O[C@H]4CC[C@@]5(C)[C@H](CC[C@@H]6[C@@H]5CC[C@]5(C)[C@@H](C7=CC(=O)OC7)CC[C@]65O)C4)O[C@@H]3C)O[C@@H]2C)C[C@H](O)[C@@H]1O,0.089µM*,?
CNc1ccc2oc(C[C@H]3O[C@]4(CC[C@H]3C)O[C@H]([C@H](C)C(=O)c3ccc[nH]3)[C@H](C)C[C@H]4C)nc2c1C(=O)O,4.5µM*,3.5µM*
COc1c(C2=CC(=O)N(C)C2=O)c2c(n1C)C(=O)c1ccccc1C2=O,20µM*,-24%
COCC1CCCN(Cc2ccc3c(c2)CN(C(=O)c2sc(C)nc2C)CCO3)C1 (stereo not given),-11%,-7%
CC(=O)c1ccc2c(c1)N(CCCN(C)C)c1ccccc1S2,?,-15%[17.8 µM]
O=C(NCC1Cc2cccc(-c3ncccn3)c2O1)c1cccc(-c2ccccc2F)c1 (stereo not given),-1%,-14%
Cc1ccc2c(-c3ccnc(Nc4ccc5c(c4)OCCO5)n3)c(-c3ccc(C(F)(F)F)cc3)nn2n1,16µM*,nt
O=S1(=O)c2ccc(Br)cc2O[C@H]2CCN1C2,22%,-8%
O=C(Nc1cccc(N2CCC(NCc3cnn(-c4cccc(F)c4)c3)CC2)c1)c1ccncc1,2.5µM*,7%
CCC(/C=C1\Sc2ccc(OC)cc2N1CCO)=C\c1sc2ccc(OC)cc2[n+]1CCO,5%,-20%
O=C(C=Cc1ccccc1)Nc1cccc(C(=O)N2CCCC2)c1,42%,38%
O=C1NC(=O)C(N2CCc3ccccc32)=C1c1ccc(Cl)cc1,?,-18%
O=C1/C(=C\c2ccccc2)C[C@@]2(O)[C@H]3Cc4ccc(O)c5c4[C@@]2(CCN3CC2CC2)[C@H]1O5,?,4µM*
COc1cc(O)c(C(C)=O)c(OC)c1,8.9µM*,5.6µM*
CN1CCC(CN2c3ccccc3Sc3ccccc32)C1 (stereo not given),10µM*,16µM*
CC[C@@H](c1ccccc1)n1c(=O)n2n(c1=O)[C@H]1[C@H](O)[C@@H]3O[C@H]3C(=NOCc3ccccc3)[C@H]1CC2,?,6%[8.59 µM]
CC1O[C@@H](OC2CC(O)[C@@]3(CO)C4C(O)C[C@@]5(C)C(C6=CC(=O)OC6)CC[C@]5(O)C4CC[C@]3(O)C2)C(O)C(O)C1O (stereo not given in full),0.28µM*,0.32µM*
COC(=O)c1c(OCc2cccnc2)cc(=O)n2c1CCN(C(=O)c1ccc(OC)c(F)c1)CC2,-20%,-10%
COC(=O)C1=C(C)N(CC2CC2)C(=O)NC1c1ccc(Br)cc1 (stereo not given),77%[8.59 µM],-8%[8.59 µM]
Fc1ccc(Nc2nccc(-c3c(-c4ccc(C(F)(F)F)cc4)nn4ncccc34)n2)cc1F,-5%,6%
CC(C)OC(=O)Nc1ccc2nc(-c3cscn3)[nH]c2c1,-1%,28µM*
SMILES,Marburg entry,Lassa entry
O=C(O)c1cccnc1Nc1cccc(C(F)(F)F)c1,28%,21%
CCCCCC(=O)N1C[C@@H](n2cc(-c3ccc(F)cc3)nn2)[C@H](O)C[C@H]1c1ccc(C)cc1,?,-10%
Cc1ccccc1C(OCCN(C)C)c1ccccc1 (stereo not given),?,-24%
O=C(OCc1cn([C@@H]2C[C@H](c3ccc(Cl)cc3)N(Cc3cccs3)C[C@@H]2O)nn1)c1ccccc1,-25%,nt
COc1cc(OC)c(OC)cc1CN1CCCC(n2cc(C(=O)N3CCCCC3)nn2)C1 (stereo not given),0%,35%
COc1ccc([C@H]2Sc3ccccc3N(CCN(C)C)C(=O)[C@H]2OC(C)=O)cc1,-15%[17.8 µM],?
NC(=O)c1sc(-n2cnc3ccccc32)cc1OCc1ccccc1Br,16µM*,nt
CCn1c(-c2nonc2N)nc2ccc(F)cc21,?,-10%
C[C@H]1CCCC(=O)N[C@@H](c2ccccc2)[C@@H](C)CCCC(=O)N[C@@H]1c1ccccc1,29%[8.59 µM],17%[8.59 µM]
CC(C)=CCCC(C)=CCN1C(=O)[C@@]2(C[C@@H](C)C[C@@H](C)O2)c2ccccc21,-7%[8.59 µM],-22%[8.59 µM]
CCc1cc2c(nc1CC)CCN(CCC(C)=NOC[C@H]1O[C@H](c3ccccc3)C=C[C@H]1Oc1ccc(OC)cc1)C2,-25%[8.59 µM],2%[8.59 µM]
COC(=O)C1=C2CCCO[C@H]2[C@@H]2[C@@H](C)[C@H](OC)c3ccccc3[C@@H]12,2%[8.59 µM],-13%[8.59 µM]
C[C@@H]1C[C@@H]([C@@H](C)CC2CC(=O)NC(=O)C2)C(=O)[C@@H](C)C1,5µM*,4.5µM*
C=CCN1CCC2(C)c3cc(O)ccc3CC1C2C (stereo not given),?,1%
CCOC(=O)[C@]12C[C@@H]3OCCN(C(=O)N[C@@H]1c1ccccc1)[C@@H]32,2%[8.59 µM],-6%[8.59 µM]
Cc1oc(-c2ccccc2NC(=O)C2CCC2)nc1CNC(=O)c1ccccn1,-1%,-3%
COCC=CC1=CC2=CC(=O)C(C)(OC(=O)c3cnc4ccccc4n3)C(=O)C2=CN1CC(C)C (stereo not given),7%[8.59 µM],7%[8.59 µM]
OCCc1ccccc1,5%,-5%
COCC(=O)Nc1cc(C(=O)N2CCc3c(Cl)cccc3C2)c2c(c1)nc(-c1ccncc1)n2C,-11%,7%
COC(=O)C[C@](O)(CCCC(C)(C)O)C(=O)O[C@@H]1C(OC)=CC23CCCN2CCc2cc4c(cc2[C@H]13)OCO4 (stereo not given in full),?,22µM*
COc1ccc(CN2CCCC(n3cc(C(=O)NC4CCCC4)nn3)C2)c(O)c1 (stereo not given),-10%,-26%
COC(=O)C1=C(C)N(Cc2ccccc2)C(=NCc2ccc3c(c2)OCO3)NC1CCc1ccccc1 (stereo not given),-12%[8.59 µM],nt
C=CCC(C)(O)c1cccc(C(F)(F)F)c1 (stereo not given),3%,-10%
C[C@@H]1N[S+](=O)([O-])c2cc(Cl)ccc2O[C@H]1c1ccccc1,-3%,7%
N#C/C(=C\c1ccc(O)c(O)c1)C(=O)NCCCNC(=O)/C(C#N)=C/c1ccc(O)c(O)c1,-31%,-21%
SMILES,Marburg entry,Lassa entry
CCCCC[C@H](O)CC(=O)CCc1ccc(O)c(OC)c1,1%,-9%
CO[C@H]1C[C@@H]2CC[C@@H](C)[C@@](O)(O2)C(=O)C(=O)N2CCCC[C@H]2C(=O)OC([C@H](C)C[C@@H]2CC[C@@H](O)[C@H](OC)C2)CC(=O)[C@H](C)/C=C(\C)[C@@H](O)[C@@H](OC)C(=O)[C@H](C)C[C@H](C)/C=C/C=C/C=C/1C (stereo not given in full),35µM*!,28µM*!
COc1ccccc1C=CC1=CC2(C)CC1(C)C(c1ccccc1OC)CC2=O (stereo not given),-29%[8.59 µM],6%[8.59 µM]
C=C/C(=C/C(=O)C[C@H](C)C[C@@H](C)CC[C@H](O)[C@H](C)C(=O)C[C@@H](O)[C@H](C)[C@@H](C)OC(=O)C[C@@H](O)C1=C(C)C(=O)OC1=O)CC,2.5µM*,2µM*
Cc1ccc(C)c(S(=O)(=O)NCc2nc(N3CCCC3)c3cc(Cl)ccc3n2)c1,?,-14%
C=CCOCCC=C1c2ccccc2[C@@H](OC)[C@@H]1C,-8%[8.59 µM],-2%[8.59 µM]
CC(=O)[C@@]1(O)CC[C@H]2[C@@H]3CCC4=CC(=O)CC[C@]4(C)[C@H]3CC[C@@]21C,-6%,-30%
CCC1CN2CCc3cc(OC)c(OC)cc3C2CC1CC1NCCc2cc(OC)c(OC)cc21 (stereo not given),5µM*,5.6µM*
C=CCc1ccc(OC)cc1,6.3µM*,6.3µM*
O[C@@H]1C[C@H](c2ccccc2)N(Cc2cccs2)C[C@@H]1n1cc(C2CC2)nn1,26%,10%
